Assay results as given in PubChem BioAssay.
Calls of active or inactive are those of the source.

Tests used:
[1] = compound effects on differentiated 3T3-L1 adipocyte viability – cell-based, 3T3-L1 adipocytes, calcein-AM fluorescence, 48 h, basal, profiling panel (AID 1163); conditions: 3T3-L1 adipocytes viability, higher = more signal
[2] = compound effects on hepatocellular carcinoma cell viability – HepG2, calcein-AM fluorescence, 48 h, basal, profiling panel (AID 1164); conditions: higher = more signal
[3] = compound effects on multiple myeloma cell viability – MM1S, calcein-AM fluorescence, 48 h, basal, profiling panel (AID 1165); conditions: higher = more signal
[4] = calcein-AM signal in unstimulated myeloma cells – cell-based, calcein-AM fluorescence, 48 h, PK04 Diversity Set, profiling panel (AID 1166); conditions: RPMI8226 myeloma viability, higher = more signal;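 note: cells grown under basal conditions without added stimulus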
[5] = JC-1 mitochondrial signal, unstimulated HepG2 cells – cell-based, JC-1 fluorescence, 24 h, 100 nL compound, profiling panel (AID 1167); conditions: HepG2 mitochondrial potential, higher = more signal
[6] = JC-1 mitochondrial signal, unstimulated adipocytes – cell-based, JC-1 fluorescence, 3T3-L1 adipocytes, 24 h, 100 nL compound, profiling panel (AID 1168); conditions: JC-1 mitochondrial fluorescence, higher = more signal, called active from +8 up or from −8 down
[7] = JC-1 mitochondrial signal, unstimulated myeloma cells – cell-based, JC-1 fluorescence, RPMI8226, 24 h, 100 nL compound, profiling panel (AID 1169); conditions: JC-1 mitochondrial potential fluorescence, higher = more signal
[8] = JC-1 mitochondrial signal, unstimulated MM1S myeloma – cell-based, JC-1 fluorescence, 24 h, 100 nL compound, profiling panel (AID 1170); conditions: MM1S mitochondrial potential, higher = more signal
[9] = resazurin metabolic signal in A549 cells – cell-based, resazurin fluorescence, 24 h, PK04 Diversity Set, profiling panel (AID 1171); conditions: A549 viability, higher = more signal, called active from +8 up or from −8 down
[10] = resazurin metabolic signal in HepG2 cells – cell-based, resazurin fluorescence, 24 h, PK04 Diversity Set, profiling panel (AID 1172); conditions: HepG2 viability, higher = more signal
[11] = budding yeast growth changes without added modifier – OD600, strain BY4716, 24 h, basal condition, primary screen (AID 1173); conditions: S. cerevisiae BY4716 growth, OD600, 24 h; higher = more signal, called active from +8 up or from −8 down
[12] = viability profiling in MM1S myeloma cells – cell-based, resazurin fluorescence, basal, 24 h, PK04 Diversity Set, profiling panel (AID 1174); conditions: higher = more signal, called active from +8 up or from −8 down
[13] = target: Dihydroorotate dehydrogenase (quinone), mitochondrial (Plasmodium falciparum (isolate 3D7)) (UniProt Q08210); assay: inhibition of P. falciparum DHODH – biochemical, C-terminal His tag, absorbance 600 nm, primary screen (AID 1175); conditions: PfDHODH enzyme, DCIP absorbance 600 nm; higher = more signal, called active from +8 up or from −8 down;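 note: recombinant parasite enzyme with a five histidine tag at its C terminus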
[14] = growth modulation of vineyard yeast isolate – strain RM11-1a, OD600, basal, 24 h, primary screen (AID 1177);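 note: cultures grown under basal conditions with no added stressor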; conditions: S. cerevisiae RM11-1a growth, OD600, 24 h; higher = more signal, called active from +8 up or from −8 down
[15] = growth of efflux-deficient E. coli DRC39 – strain DRC39, OD650, 24 h, E. coli filamentation inducers, primary screen (AID 1178);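 note: growth measured as culture turbidity by optical density at 650 nm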; conditions: E. coli DRC39 acrAB, higher = more signal, called active from +8 up or from −8 down
[16] = growth of efflux-deficient E. coli DRC39 – strain DRC39, OD650, 48 h, E. coli filamentation inducers, primary screen (AID 1179);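 note: screen aims at cell division blockers that make cells filament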; conditions: E. coli DRC39 delta-acrAB growth, higher = more signal, called active from +8 up or from −8 down
[17] = viability profiling in RPMI8226 myeloma cells – cell-based, resazurin fluorescence, basal, 24 h, PK04 Diversity Set, profiling panel (AID 1180); conditions: higher = more signal;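 note: RPMI8826 multiple myeloma cell line at 5000 cells per well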
[18] = target: E3 ubiquitin-protein ligase XIAP (Homo sapiens) (UniProt P98170); assay: small molecules binding XIAP protein – biophysical, small-molecule microarray, fluorescence 635 nm, primary screen (AID 1181); conditions: higher = more signal;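 note: score merges 667 nm emission and signal to noise over triplicate slides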
[19] = tested on: XIP peptide (Xip251-270) binding; assay: XIP fragment 251-270 binding compounds – biochemical, small-molecule microarray, fluorescence 635/667 nm, 0.1 µg/mL protein, primary screen (AID 1182); conditions: fluorescent protein binding, 635 nm, higher = more signal, called active from +8 up or from −8 down
XIP peptide (Xip251-270) = assay: compounds binding XIP fragment 251-270 – biochemical, small-molecule microarray, fluorescence 635/667 nm, 0.5 µg/mL protein, primary screen (AID 1183); conditions: fluorescence 635 nm, higher = more signal

Chain of E3 ubiquitin-protein ligase XIAP (Homo sapiens) (P98170 whole entry, looked up, the tested form may be a part): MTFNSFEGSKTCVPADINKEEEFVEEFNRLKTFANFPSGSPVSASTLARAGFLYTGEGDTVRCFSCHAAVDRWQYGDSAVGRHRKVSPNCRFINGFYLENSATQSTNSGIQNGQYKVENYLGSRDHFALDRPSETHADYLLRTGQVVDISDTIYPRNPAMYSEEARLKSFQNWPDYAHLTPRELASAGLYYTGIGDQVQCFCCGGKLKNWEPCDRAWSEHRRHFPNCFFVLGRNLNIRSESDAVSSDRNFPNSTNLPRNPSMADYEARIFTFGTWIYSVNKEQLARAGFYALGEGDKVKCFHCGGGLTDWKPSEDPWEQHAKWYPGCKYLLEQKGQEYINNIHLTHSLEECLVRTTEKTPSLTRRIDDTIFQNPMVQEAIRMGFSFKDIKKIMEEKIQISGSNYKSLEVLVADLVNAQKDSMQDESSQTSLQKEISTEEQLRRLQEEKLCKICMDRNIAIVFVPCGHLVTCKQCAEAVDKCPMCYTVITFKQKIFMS
Chain of Dihydroorotate dehydrogenase (quinone), mitochondrial (Plasmodium falciparum (isolate 3D7)) (Q08210 whole entry, looked up): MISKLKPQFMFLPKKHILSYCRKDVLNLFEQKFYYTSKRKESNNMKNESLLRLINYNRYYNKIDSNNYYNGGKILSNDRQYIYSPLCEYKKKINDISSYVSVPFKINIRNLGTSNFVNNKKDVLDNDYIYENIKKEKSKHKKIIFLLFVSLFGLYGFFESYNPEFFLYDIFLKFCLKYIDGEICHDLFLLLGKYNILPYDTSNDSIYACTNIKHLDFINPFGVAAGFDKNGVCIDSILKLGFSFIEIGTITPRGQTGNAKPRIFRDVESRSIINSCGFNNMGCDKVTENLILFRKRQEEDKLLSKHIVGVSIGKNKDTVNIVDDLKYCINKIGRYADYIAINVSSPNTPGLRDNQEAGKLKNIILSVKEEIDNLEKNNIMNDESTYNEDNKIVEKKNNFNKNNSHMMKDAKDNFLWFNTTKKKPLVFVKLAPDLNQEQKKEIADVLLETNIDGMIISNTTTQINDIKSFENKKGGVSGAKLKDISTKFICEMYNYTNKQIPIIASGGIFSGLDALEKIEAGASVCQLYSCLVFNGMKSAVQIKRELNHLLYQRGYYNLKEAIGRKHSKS

Compound | z-score [1] | z-score [2] | z-score [3] | z-score [4] | z-score [5] | z-score [6] | z-score [7] | z-score [8] | z-score [9] | z-score [10] | z-score [11] | z-score [12] | composite z-score [13] | z-score [14] | z-score [15] | z-score [16] | z-score [17] | composite z-score [18] | composite z-score [19] | composite z-score (XIP peptide (Xip251-270))
C=CCN1C(=O)[C@@]2(O[C@@H](CCO)[C@H]([Si](C)(C)c3ccc(OC)cc3)[C@H]2C)c2cc(N(C=O)c3ccccc3)ccc21 | 0.412 | -4.73 | -2.68 | -4.39 | -2.22 | 1.53 (inactive) | -1.05 | -2.14 | -4.7 (inactive) | -6.2 | -0.425 (inactive) | -8.88 (active) | -0.459 (inactive) | -0.592 (inactive) | 2.62 (inactive) | 1.81 (inactive) | -6.21 | -0.0203 | 0.527 (inactive) | 0.345
COC(=O)C1=CC(c2ccc(CO)cc2)=CC(c2cccs2)N(C)C=C1C(=O)OC (stereo not given) | 2.32 | -0.0015 | -0.517 | -0.257 | 0.636 | 0.375 (inactive) | -0.327 | 0.12 | 0.446 (inactive) | -0.419 | -2.16 (inactive) | 0.173 (inactive) | -1.75 (inactive) | -0.688 (inactive) | 1.05 (inactive) | 0.542 (inactive) | 1.05 | 0.0049 | 1.84 (inactive) | 0.302
CC(C)(C)OC(=O)CC[C@@]1(C(=O)NCc2ccccc2)N=C(c2ccc(OCCCO)cc2)O[C@@H]1c1ccccc1CN=[N+]=[N-] | 2.98 | -0.399 | 0.507 | -1.04 | 2.13 | 0.179 (inactive) | -1.12 | 0.236 | 0.392 (inactive) | -0.169 | -0.986 (inactive) | 0.725 (inactive) | -0.182 (inactive) | -0.496 (inactive) | 2.1 (inactive) | 0.824 (inactive) | 0.394 | -0.227 | 1.42 (inactive) | 0.733
CC(C)(C)OC(=O)CC[C@@]12N=C(c3ccc(OCCCO)cc3)O[C@@H]1c1ccccc1CN(Cc1ccccc1)C2=O | 1.52 | -1.46 | -3.12 | -4.06 | 0.528 | 0.547 (inactive) | -1.2 | -1.07 | -0.624 (inactive) | -0.232 | 1.13 (inactive) | -3.4 (inactive) | 0.714 (inactive) | 3.15 (inactive) | 1.21 (inactive) | 0.199 (inactive) | -2.12 | 0.286 | -0.127 (inactive) | 0.687
[N-]=[N+]=Nc1ccccc1[C@H]1OC(c2ccc(OCCCO)cc2)=N[C@@]1(Cc1ccccc1)C(N)=O | 1.26 | 0.13 | -3.09 | -3.37 | 0.912 | 3.11 (inactive) | -1.05 | -1.45 | -1.6 (inactive) | 0.0234 | -1.69 (inactive) | -1.29 (inactive) | -0.227 (inactive) | 0.401 (inactive) | 2.24 (inactive) | 1.45 (inactive) | -1.96 | -0.0351 | 1.05 (inactive) | 0.657
C=CCN1C(=O)[C@]2(O[C@H](CCn3cc([C@H](O)c4ccccc4)nn3)[C@@H]([Si](C)(C)c3ccc(OC)cc3)[C@@H]2C)c2cc(N3CCOC3=O)ccc21 | 3.08 | -0.812 | -1.98 | -2.86 | 3.15 | 2.62 (inactive) | -0.906 | -0.286 | -2.25 (inactive) | -1.22 | -0.506 (inactive) | -0.72 (inactive) | -0.175 (inactive) | 0.58 (inactive) | 1.84 (inactive) | 1.06 (inactive) | -1.23 | -0.0721 | 0.865 (inactive) | -0.0533
Cc1ccc(S[C@]2(C(=O)NC3CC3)CC(=O)N(Cc3ccccc3C(F)(F)F)[C@@H]2c2ccc(CO)cc2I)cc1 | 0.421 | -0.4 | -2.65 | -2.11 | 1.44 | 0.525 (inactive) | -0.513 | -0.93 | 0.149 (inactive) | 0.436 | -8 (inactive) | -1.93 (inactive) | -2.6 (inactive) | -2.07 (inactive) | 0.413 (inactive) | 0.303 (inactive) | -1.84 | -0.29 | 0.0437 (inactive) | -0.811
CCCCCN1CC=CC23O[C@@H]4/C=C\CCC(C)OC(=O)C4[C@H]2C(=O)N(CCCO)[C@@H]3C1=O (stereo not given in full) | 1.42 | 0.495 | -1.25 | 0.279 | 0.197 | 0.399 (inactive) | 0.318 | 0.962 | 0.427 (inactive) | 0.605 | -1.26 (inactive) | 1.5 (inactive) | 0.564 (inactive) | -0.599 (inactive) | 1.54 (inactive) | 1.11 (inactive) | 1.4 | -0.0351 | 0.156 (inactive) | -0.827
COCCCNC(=O)[C@@]1(CCS(=O)(=O)c2ccccc2)N=C(c2ccc(OCCCO)cc2)O[C@H]1c1ccccc1CN=[N+]=[N-] | 2.66 | -0.0301 | 0.872 | -0.532 | 1.02 | 0.164 (inactive) | -0.866 | 0.175 | 0.0658 (inactive) | -0.404 | -0.938 (inactive) | 1.21 (inactive) | -1.02 (inactive) | -1.49 (inactive) | 1.4 (inactive) | 0.502 (inactive) | 0.846 | 0.0871 | 0.901 (inactive) | 0.67
